Test results from publication PMC5540273 (PLoS ONE, 2017).

Experiments:
Details in all cases: concentration: 1 μM, replicates: in singlicate; n = 1
TESK1 = system: TESK1
TGFBR1 = system: TGFBR1
TGFBR2 = system: TGFBR2
TIE1 = system: TIE1
TIE2 = system: T1, TIE2
T1 construct: gene TEK

TLK1 = system: TLK1
TLK2 = system: TLK2
TNIK = system: TNIK
TNK1 = system: TNK1
TNK2 = system: TNK2
TNNI3K = system: TNNI3K
TRKA = system: T2, TRKA
T2 construct: gene NTRK1

TRKB = system: TRKB
TRKC = system: T3, TRKC
T3 construct: gene NTRK3

TRPM6 = system: TRPM6
TSSK1B = system: TSSK1B
TSSK3 = system: TSSK3
TTK = system: TTK
TXK = system: TXK
[1] = system: TYK2(JH1domain-catalytic)
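Note: KINOMEscan kinase panel screen.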

SMILES	%Inh (TESK1)	%Inh (TGFBR1)	%Inh (TGFBR2)	%Inh (TIE1)	%Inh (TIE2)	%Inh (TLK1)	%Inh (TLK2)	%Inh (TNIK)	%Inh (TNK1)	%Inh (TNK2)	%Inh (TNNI3K)	%Inh (TRKA)	%Inh (TRKB)	%Inh (TRKC)	%Inh (TRPM6)	%Inh (TSSK1B)	%Inh (TSSK3)	%Inh (TTK)	%Inh (TXK)	%Inh [1]
COc1cc(Nc2ccnc3cc(-c4ccncc4)ccc23)cc(OC)c1OC.Cl [GW494610]	73%	63%	59%	19%	15%	0%	0%	89%	40%	28%	14%	38%	7%	37%	16%	0%	22%	0%	92.8%	17%
Cc1ccc(NC(=O)c2ccnc(N3CCCCC3)c2)cc1-c1ccc(C(=O)NCC2CC2)cc1 [GW775610]	1%	6%	0%	0%	0%	100%	0%	0%	0%	0%	13%	58%	14%	0%	0%	0%	23%	0%	0%	19%
Cl.Cl.NCC(NC(=O)c1cc(-c2cccnc2)c(-c2ccnc3[nH]ccc23)s1)c1ccccc1 (stereo not shown) [GSK1323434]	19%	22%	27%	19%	0%	14%	0%	77%	0%	16%	26%	31%	40%	48%	34%	14%	19%	4%	0%	28%
Cc1cccc(Nc2nc(N[C@H]3CCCC[C@H]3N)ncc2C(N)=O)c1.Cl [GSK986310]	22%	0%	0%	15%	0%	17%	7%	74%	33%	31%	31%	99%	55%	22%	0%	64%	33%	36%	0%	70%
COC(=O)Nc1nc2ccc(Oc3ccc(CC(=O)Nc4cc(C(F)(F)F)ccc4F)cc3)cc2[nH]1 [GW680903]	17%	17%	0%	94%	36%	14%	0%	0%	0%	17%	70%	0%	37%	49%	16%	0%	24%	0%	8%	23%
CN(c1ccc2c(c1)nc(NCc1ccccc1)n2C)c1ccnc(Nc2ccc(CS(C)(=O)=O)cc2)n1.Cl [GW811603]	0%	30%	5%	88%	82%	0%	0%	24%	25%	0%	0%	78%	77%	55%	0%	0%	37%	16%	78%	40%
Cc1ccc(NC(=O)c2cccc(N3CCCCC3)c2)cc1-c1ccc(C(=O)NCC2CC2)cc1 [GSK1917008]	0%	24%	9%	1%	0%	4%	0%	2%	6%	16%	28%	0%	0%	0%	23%	28%	10%	11%	7%	16%
Cn1cc(-c2cnc(N)c3c(-c4ccc5c(c4)CCN5C(=O)Cc4ccccc4)csc23)cn1 [GSK2593074]	53%	6%	4%	84%	84%	31%	5%	8%	19%	62%	0%	79%	80%	66%	15%	0%	0%	7%	9%	0%
Cc1ccc(Nc2ccnc(Nc3ccc(C)c(F)c3)n2)cc1O.Cl [GW582868]	0%	0%	83%	47%	0%	0%	0%	0%	0%	29%	0%	0%	50%	35%	0%	11%	8%	0%	12%	31%
Cl.Cl.NC(CNC(=O)c1cc(Br)c(-c2ccnc3[nH]ccc23)s1)c1ccccc1 (stereo not shown) [GSK1322949]	37%	10%	32%	33%	6%	31%	12%	59%	14%	10%	0%	100%	91.6%	85%	0%	7%	34%	38%	0%	71%
CC(C)c1nc(-c2ccc(F)c(NS(=O)(=O)c3c(F)cccc3F)c2)c(-c2ccnc(Nc3ccc(N4CCOCC4)nc3)n2)s1 [GSK1804250]	96.2%	90.8%	92.9%	87%	98.9%	19%	11%	27%	100%	99.5%	18%	98%	0%	0%	7%	15%	24%	52%	85%	39%
O=C(O)C(F)(F)F.O=c1[nH]ccc2nc(N[C@@H]3CCNC3)nc(Nc3ccc4c(c3)S(=O)(=O)CC4)c12 [GSK2181306]	0%	0%	0%	0%	0%	94.6%	98.5%	98%	31%	3%	11%	100%	92.8%	84%	38%	69%	96.5%	85%	26%	90.8%
Cc1ccc(C)c(NC(=O)Nc2ccc(C)c(-c3ccc(C(=O)Nc4ccncc4)cc3)c2)c1 [GSK1398473]	20%	11%	0%	0%	0%	0%	0%	0%	7%	36%	59%	0%	0%	0%	2%	17%	2%	13%	25%	0%
CNc1nccc(-c2ccc3c(N)n[nH]c3c2)n1 [GSK2206003]	31%	25%	9%	15%	0%	8%	1%	50%	0%	17%	0%	52%	23%	3%	0%	0%	21%	37%	11%	46%
Nc1ncc(-c2cn[nH]c2)c2scc(-c3ccc4c(c3)CCN4C(=O)Cc3ccccc3)c12 [GSK2593067]	59%	0%	0%	97.4%	83%	0%	0%	69%	45%	79%	0%	96.8%	63%	70%	16%	3%	20%	1%	30%	10%
O=C(Nc1n[nH]c2nc(-c3ccccc3O)ccc12)C1CC1 [SB-711880]	0%	0%	0%	16%	0%	22%	0%	79%	20%	0%	0%	49%	17%	16%	0%	0%	0%	18%	0%	0%
COC(=O)Nc1nc2ccc(Oc3ccc(NC(=O)Nc4cc(C(F)(F)F)ccc4F)cc3)cc2[nH]1.Cl [GW654607]	0%	0%	7%	97.7%	99.7%	7%	4%	5%	48%	12%	92.4%	100%	94.8%	98.9%	26%	100%	6%	17%	0%	8%
O=C(Nc1n[nH]c2nc(-c3ccccc3)ccc12)C1CC1 [SB-708999]	17%	0%	0%	15%	3%	0%	0%	79%	0%	2%	11%	1%	0%	24%	0%	0%	16%	0%	5%	33%
CN(C)CCNS(=O)(=O)c1ccc(-c2ccnc3[nH]ccc23)cc1 [GSK977620]	74%	0%	0%	32%	0%	7%	7%	0%	0%	7%	3%	93.4%	63%	54%	0%	58%	15%	50%	91%	46%
CN(C)c1ncnc2nc[nH]c12 [SKF-31736]	0%	0%	0%	5%	0%	0%	0%	0%	0%	0%	0%	0%	0%	28%	30%	0%	4%	0%	0%	0%
